Screens as filed in PubChem.
HP1b binding inh – blocks HP1-beta chromodomain binding to methylated histone tails; AlphaScreen HP1-beta / biotin-H3K9me3 peptide binding; Potency, µM (titrated, usually from 114 µM), without a hit: top-dose activity change, negative = inhibition, hits mostly inhibitors; hit rate 0.56% among 390,000; P83916; also: nearly all actives have a fitted effect of over 70% in size
Target sequence (P83916 whole entry, looked up): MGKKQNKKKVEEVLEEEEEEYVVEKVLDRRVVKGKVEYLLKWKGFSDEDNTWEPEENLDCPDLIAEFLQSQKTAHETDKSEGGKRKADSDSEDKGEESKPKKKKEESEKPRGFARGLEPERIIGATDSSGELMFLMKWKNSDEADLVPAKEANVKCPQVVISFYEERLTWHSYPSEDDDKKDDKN
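AlphaScreen: HP1-beta (50 nM) preformed 30 min with biotin-H3(1-18)K9me3 peptide (50 nM) in PBS pH 7.4, 0.01% Tween-20. Compound added for 30 min at RT, then streptavidin donor/nickel chelate acceptor beads (10 ug/mL) for 30 min.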
JMJD2A Tudor – JMJD2A Tudor domain (human) inhibition. Potency, µM (series often up to 114 µM), for inactives: top-dose activity change, negative = inhibition, hits mostly inhibitors. AID 504339. AlphaScreen JMJD2A-Tudor / H3K4me3 peptide binding. hit rate 4.4% among 390,000. O75164; also: % is scaled to controls: 0 for no effect and ±100 for the full control effect; nearly all actives have a fitted effect of over 50% in size
G9a inh – inhibitors of human histone lysine methyltransferase G9a; Q96KQ7; G9a H3K9 monomethylation, AlphaScreen, 2 h; Potency, µM (top dose mostly 102 µM), without a hit: at the top dose activity, negative = inhibition, usual class: inhibitors; hit rate 8.8% among 350,000; AID 504332; also: % is scaled to controls: 0 for no effect and ±100 for the full control effect; nearly all actives have a fitted effect of over 75% in size
Target sequence (Q96KQ7 913-1193 limits assumed): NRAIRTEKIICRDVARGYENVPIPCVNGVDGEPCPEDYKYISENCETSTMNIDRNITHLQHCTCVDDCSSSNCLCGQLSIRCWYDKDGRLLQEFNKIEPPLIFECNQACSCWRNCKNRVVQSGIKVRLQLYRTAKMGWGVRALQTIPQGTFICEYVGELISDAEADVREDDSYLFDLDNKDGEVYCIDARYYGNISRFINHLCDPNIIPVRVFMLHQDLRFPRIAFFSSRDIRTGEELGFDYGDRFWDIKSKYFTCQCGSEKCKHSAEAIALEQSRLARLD
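Step 1: enzyme (final 20 nM) with compound, 15 min RT. Step 2: substrate peptide 500 nM and SAM 20 uM, 2 h RT. Step 3: anti-H3K9me1 antibody and AlphaScreen beads, 10 min, then plate read.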
BAZ2B inh – blocks human BAZ2B | Potency, µM (doses to about 114 µM), for the others: top-dose activity change, negative = inhibition, actives largely listed as inhibitors | Q9UIF8 | hit rate 4.4% among 360,000 | AlphaScreen BAZ2B-H3K14Ac peptide displacement; also: % is scaled to controls: 0 for no effect and ±100 for the full control effect; nearly all actives have a fitted effect of over 60% in size
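Protein-peptide AlphaScreen: BAZ2B 50 nM, b-H3K14Ac 50 nM, 1x PBS pH 7.4 + 0.01% Tween-20. Preincubation 30 min RT; cpd 30 min RT (top 110 uM); beads 20 min RT, light-protected.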
Sfp inh – blocks B. subtilis Sfp PPTase activity | AID 1490 | Potency, µM, inactives show largest response in the series, negative = inhibition, hits mostly inhibitors | Biochemical Sfp PPTase activity, qHTS | hit rate 3.5% among 310,000;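 also: the enzyme is Sfp with the accession as filed and its product quenches rhodamine fluorescence; 0% = enzyme reaction without inhibitor and -100% = no enzyme wells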
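After 15 min at room temperature with compound, 15 nM Sfp received 5 uM rhodamine-CoA plus 12.5 uM BHQ-2-ybbR (50 mM Hepes pH 7.6, 10 mM MgCl2). Rate came from the fluorescence difference over 30 min, ex 525/em 598 nm.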
The depositor's hits bear a star; ? = inconclusive; . = no result shown; [ ] = another dose, or the depositor's remark. Sampled rows, rich in hits. Any-hit rate of the full collection: about 12%. Calls follow the shape of the dose curve; as a rule, active = well fitted curve in the direction sought with a large enough effect; inconclusive = small, poorly fitted or top-dose-only effect, or another doubt; inactive = no such curve, though single readings can be large; an effect the other way counts as inactive or inconclusive. Potency is read from the fitted curve at half-maximal effect.

SMILES | HP1b binding inh | JMJD2A Tudor | G9a inh | BAZ2B inh | Sfp inh
O=S1(=O)c2cccc3cccc(c23)N1Cc1ccc(-c2nnco2)cc1 | 53.1% | -1.0% | 9.7%[12.7 µM] | -2.5% | 10.8%
CC1=C(c2ccc(Cl)cc2)S(=O)(=O)N=C1N1CCN(c2cccc(C(F)(F)F)c2)CC1 | 24.2% | -15.9% | -35.5%[59 µM] | -12.7% | .
O=C(CCCc1nc2ccccc2s1)NNC(=O)CCN1CCN(Cc2ccccc2)CC1 | 11.6% | -10.3% | 35.5µM* | -21.7% | 14.9%
COc1ccc(O)c(/C=N/NC(=O)c2cc(=O)[nH]c3ccccc23)c1 | 18.2% | -20.4% | 45.2% | ? | 11.0%
CCCCN(C)C(=O)C1CCC(CNS(=O)(=O)c2ccc(Cl)cc2)CC1 (configuration not stated) | 33.2% | -27.9% | 4.2%[59 µM] | -28.1% | .
S=c1[nH]nc(-c2ccccc2)n1/N=C/c1cccc(Cl)c1 | 9.9% | 70.8µM* | . | -11.8% | -29.6%
O=C(NCCN1CCOCC1)c1cccc(S(=O)(=O)N2CCCC2)c1 | 21.7% | -11.7% | . | 1.8% | 8.0%
O=c1c2ccccc2sn1-c1ccc(S(=O)(=O)N2CCCC2)cc1 | 1.41µM* | 11.2µM* | . | 7.08µM* | 3.16µM*
O=[N+]([O-])c1ccc(Cl)c(/C=N/N2CCN(Cc3ccccc3)CC2)c1 | 28.6% | 5.3% | 39.8µM* | 10µM* | 5.5%
CNC(=O)C1CC(=O)N(Cc2ccccc2)C(=Nc2ccc(OC)cc2)S1 (configuration not stated) | 30.9% | -10.4% | 2.3% | -1.9% | 20.5%
COc1ccc(C(=O)C(=NNc2ccccc2)c2ccc(OC)cc2)cc1 | ? | 44.7µM* | . | . | .
O=S(=O)(c1cccc(-c2n[nH]c(=S)n2-c2cccc(C(F)(F)F)c2)c1)N1CCOCC1 | 23.8% | ? | . | . | .
C#CCNC(=O)C1=C[C@@H](c2ccc(C#C)cc2)C[C@@H](OCc2ccc(CO)cc2)O1 | 23.5% | -22.9% | . | . | .
COCc1cc(C)nc(OCC(=O)N/N=C/c2ccc(C)o2)c1C#N | 54.1% | -0.6% | 44.7µM* | 11.6% | 3.98µM*
O=C(CNCc1ccccn1)Nc1ccc([N+](=O)[O-])cc1C(=O)Nc1ccccc1F | 12.6% | 44.7µM* | 13.2% | 17.8µM* | 3.3%
COc1ccc(NS(=O)(=O)c2ccc3c(c2)CC(C)N3C(=O)C2CCC2)cc1OC (configuration not stated) | 24.8% | -11.9% | -29.6%[59 µM] | 6.2% | .
CSc1cccc(NC(=O)C2C3C=CC4(O3)C2C(=O)N(CCCN2CCOCC2)C4C(=O)NC2CCCCC2)c1 (configuration not stated) | -8.6% | -17.1% | 44.7µM* | -20.7% | -5.4%
CC(OC(=O)c1ccc(C#N)cc1)C(=O)Nc1ccc(Cl)cn1 (configuration not stated) | 17.9% | 1.4% | 56.2µM* | 10.1% | .
CCN(CC)c1ccc(NC(=O)c2sc3nc(-c4ccccc4)cn3c2C)cc1 | -37.2%[57 µM] | 28.2µM* | 5.01µM* | 7.94µM* | .
CCOC(=O)C1CCCN(C(=O)c2sc3nc(-c4ccc(OC)cc4)cn3c2C)C1 (configuration not stated) | 25.5% | -28.4% | 39.8µM* | ? | -4.1%
COc1ccc(N2CCN(C(=O)c3ccc(Cn4nc(C)c([N+](=O)[O-])c4C)o3)CC2)cc1 | -8.8% | -33.8% | 3.55µM* | ? | 16.7%
C=CCN1C(=O)[C@@H]2Cc3c([nH]c4ccccc34)C(c3cc(OC)c(OC)c(OC)c3)N2C1=S (some centres not stated) | 10.5% | -24.4% | ? | -27.9% | 5.4%
CNC(=O)COC(=O)c1c2c(nc3ccccc13)CCC2 | 10.9% | ? | . | 50.1µM* | -3.1%
CCOc1ccc(C(NC(=O)/C=C/c2ccco2)c2ccc(OC)c(OC)c2)cc1 (configuration not stated) | -16.0% | -33.8% | 28.2µM* | ? | ?
CCC/C=C(\CCC)C(NS(=O)(=O)c1ccc(C(F)(F)F)cc1)c1ccccc1 (configuration not stated) | . | . | 13.0% | 11.0% | 9.1%
SMILES | HP1b binding inh | JMJD2A Tudor | G9a inh | BAZ2B inh | Sfp inh
COC(=O)[C@@H](NCc1cccc(CN[C@H](C(=O)OC)C(C)C)c1)C(C)C | 31.2% | -14.4% | . | -2.7% | 24.4%
Cn1nc(C(F)(F)F)c(-c2ccc(Br)cc2)c1NC(=O)c1ccco1 | 0.0% | -7.4% | 13.9% | -13.2% | 14.5%
COCc1cc(C)nc(N2CCN(Cc3ccccc3)CC2)c1C#N | 22.7% | 7.4% | 50.1µM* | 33.6% | -2.8%
Cc1cc(C(=O)CSc2nc3ccccc3c(=O)n2C)c(C)n1Cc1ccc2c(c1)OCO2 | 1.3% | -23.6% | -15.6%[59 µM] | -1.7% | ?
CC1CN(C(=O)c2ccc(CNS(=O)(=O)c3cccc(Cl)c3)cc2)CC(C)O1 (configuration not stated) | 25.4% | -6.9% | 3.8% | -3.2% | 14.6%
CCN1C(=O)/C(=C\C(=O)c2cccs2)c2cc(Br)ccc21 | 22.4µM* | 28.2µM* | ? | 15.8µM* | 20µM*
CCOc1c(Cl)cc(Cl)cc1CNCCNCCO | 20.5% | ? | 50.1µM* | -32.9% | -2.5%
O=c1[nH]c2c(s1)C(c1ccc(O)cc1)C1C3CCC(C3)C1S2 (configuration not stated) | -20.4% | -34.8% | ? | ? | 50.1µM*
COc1cc(C(=O)/C=C/Nc2ccc(NC(C)=O)cc2)cc(OC)c1OC | 52.9% | -6.4%[57.1 µM] | ? | -7.6% | -16.6%
Clc1ccc(N/N=C/c2cccnc2)cc1 | 3.4% | ? | 3.98µM* | ? | -6.5%
CN(C(=O)COC(=O)/C=C/c1cccc([N+](=O)[O-])c1)C1CCS(=O)(=O)C1 (configuration not stated) | 25.8% | 9.3% | 0.7% | 5.0% | 7.6%
CCc1ccc(/C=C2\SC(=S)N(CCCC(=O)Nc3ccccn3)C2=O)cc1 | ? | ? | 2.4%[0.501 µM] | 10µM* | 1.3%
COCCNC(=O)[C@H](C)[C@@H]1C[C@@]1(C)[C@@H](NC(=O)OCc1ccccc1)c1ccccc1 | . | . | . | . | -2.0%
COCCn1nnnc1C(c1cccc(C(F)(F)F)c1)N1CCN(Cc2ccccc2)CC1 (configuration not stated) | 4.9% | -29.2% | 50.1µM* | ? | -0.5%
Cc1ccc(CNC(=O)c2ccc3c(c2)CCN3S(=O)(=O)c2ccccc2)cc1 | 12.6% | -17.9% | 5.62µM* | -2.1% | .
CSc1nc(-c2ccco2)nn1C(=O)c1cccs1 | 47.4% | -1.4% | -49.6%[59 µM] | -29.2% | ?
CCOC(=O)CC(=O)CSc1[nH]c(=O)cc(C)c1C#N | 44.8% | -15.7% | 0.7%[59 µM] | -30.3% | 50.1µM*
CN(CC1CCCN(CCc2ccc(Cl)cc2)C1)C(=O)c1ccoc1 (configuration not stated) | 26.9% | -14.7% | 21.3% | -14.0% | 18.6%
COc1ccc(-n2c(Cc3cccn3C)nnc2SCC(=O)Nc2ccccc2F)cc1 | -25.2% | ? | 50.1µM* | ? | -8.2%
CCN(CC(=O)N1CCC(C)CC1)S(=O)(=O)c1ccc(C)cc1 | 23.6% | -9.7% | 28.3% | -20.3% | 9.0%
